KLF5 inh: kruppel-like factor 5 inhibition; inhibition, % at 5 µM; AID 1700; DLD-1 KLF5 promoter-luciferase reporter, luminescence; 290,000 compounds, 0.23% hits;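 active = inhibition above a per-plate limit of that plate's mean compound inhibition plus 3 SD, cut at about 60% in these data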;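 note: 0% = DMSO wells and 100% = LY294002 at 200 µM; higher means less KLF5 promoter-driven luciferase light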
IEC-6 cytotox: IEC-6 cytotoxicity, counter-screen for KLF5 inhibitors | 290,000 compounds, 0.78% hits | luminescence viability | inhibition, % at 5 µM; in the data active = inhibition above about 22%;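 note: 0% = plate median of test compound wells and 100% = cytotoxic reference compound wells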
Ba/F3 V617F tox: reduce viability of Ba/F3 cells dependent on JAK2V617F; AID 1446; Ba/F3 EpoR-JAK2V617F viability, ATP luminescence; 220,000 compounds, 1.1% hits; inhibition, % at 5.6 µM;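 active = inhibition above the campaign mean plus 3 SD over all tested compounds, cut at about 24% in these data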;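 note: cytokine-independent growth of Ba/F3 cells driven by EpoR plus mutant JAK2; 0% = DMSO-treated cells and 100% = JAK inhibitor I control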
aSyn UTR inh: 5' untranslated region of α-synuclein, MLPCN primary screen; AID 1813; inhibition, % (tested at 7.5 µM); alpha-synuclein 5'UTR reporter, inhibitor activity; 300,000 compounds, 0.82% hits; in the data active = inhibition above about 60%;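 note: H4 neuroglioblastoma cells stably carrying SNCA 5'UTR luciferase fusion; 0% = DMSO wells and 100% = positive control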
APP 5UTR inh: APP translation inhibition | SH-SY5Y APP 5'UTR-luciferase reporter, luminescence | inhibition, % at 2 µM | 190,000 compounds, 0.82% hits;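 active = inhibition above a set limit, derived from the sample mean plus 3 SD, cut at about 45% in these data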
BaF3 parental: counter-screen for JAK2V617F inhibitors: parental Ba/F3 viability inhibitors | CellTiter-Glo ATP luminescence | inhibition, % at 5.6 µM | 220,000 compounds, 1.1% hits | AID 1486;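 active = inhibition above a per-campaign cutoff, the mean inhibition of all tested compounds plus 3 SD, cut at about 27% in these data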;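 note: 0% = DMSO wells and 100% = JAK Inhibitor I control wells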
Starred values were filed as active, the others as inactive; x = no result given. Compounds with a hit are over-represented: about 2.2% of the library has one in this group of screens.

SMILES | KLF5 inh | IEC-6 cytotox | Ba/F3 V617F tox | aSyn UTR inh | APP 5UTR inh | BaF3 parental
O=S(=O)(c1ccc(Cl)c(Cl)c1)c1snnc1-c1ccccc1 | 19.4 | 2.1 | 57.7* | 118.1* | 95.4* | 41.6*
CCC(=O)N/C(N)=N/c1nc(C)c2cc(C)c(C)cc2n1 | -11.0 | 4.3 | 38.2* | 42.1 | x | 53.0*
O=C1CCc2cc(S(=O)(=O)Nc3ccccc3)cc3c2N1CC3 | x | x | x | -14.3 | x | x
CCOC(=O)c1cc(C(=O)OCC)c(=O)[nH]c1SCc1ccccc1 | -20.3 | 2.1 | x | 10.7 | x | x
Cc1ccc(C(=O)NC(=S)N2CCN(C)CC2)cc1 | -2.4 | 5.8 | -2.9 | -21.6 | 51.6* | 1.6
CCOC(=O)C1(CCOc2ccccc2)CCN(Cc2ccc(O)c(Cl)c2)CC1 | -43.2 | -2.3 | x | 108.4* | x | x
COc1ccc(N/N=C(\C#N)C(N)=O)cc1 | -9.5 | 6.8 | 4.6 | -12.7 | 18.2 | 7.9
COc1ccc2cc(/C=N/NC(=O)c3c(Cl)cnn3C)c(Cl)nc2c1 | 1.4 | 6.7 | 3.9 | 14.1 | -11.3 | 0.3
Cc1c(Cl)cccc1NC(=S)N=Nc1c(O)n(CN2CCOCC2)c2ccccc12 | -20.9 | 16.2 | 6.7 | 64.5* | 45.8* | 6.3
N#Cc1ccc(-c2cn(-c3ccccc3)c3[n+]2CCCS3)cc1 | -21.6 | -6.0 | -3.5 | 3.4 | -7.8 | 2.2
CC(C)(C)c1cc(Cl)c(O)c(NC(=S)NC(=O)c2cccnc2)c1 | 40.0 | 7.1 | 2.0 | 79.6* | -9.8 | 9.6
COc1ccc2nc(SCC(=O)N3CC(=O)Nc4ccccc43)c(C#N)cc2c1 | -16.9 | 2.1 | -0.2 | 33.2 | 59.5* | 3.4
Clc1ccc(-c2c[n+](Cc3ccc(Br)cc3)c3n2CCCCC3)cc1 | -18.2 | 0.1 | 61.9* | 5.9 | x | 69.1*
CCCOc1ccc(NC(=O)CC2C(=O)N(c3ccc(OCC)cc3)C(=S)N2C2CC2)cc1 (configuration not stated) | -5.0 | 5.2 | x | 50.1 | x | x
CCOc1ccc(N2C(=O)CC(NC3CCN(C(=O)c4cccs4)CC3)C2=O)cc1 (configuration not stated) | -0.6 | 2.3 | x | -13.8 | x | x
Cc1cccc(C(=O)Nc2cccc3cccnc23)c1 | -93.8 | 8.3 | x | -56.3 | x | x
O=C(Cn1ncc(Cl)c(Cl)c1=O)NCC1CCCCC1 | -28.2 | -4.9 | -1.8 | x | 96.7* | -2.3
COc1cccc2sc(NN)nc12 | -17.9 | 10.1 | 2.2 | -46.1 | -26.5 | 2.4
COc1cccc(CNC(=O)c2cc3oc4ccccc4c3n2C)c1OC | 1.5 | -0.2 | -1.9 | 5.0 | -7.8 | 0.6
CC(C)C[C@H](NC(=O)OC(C)(C)C)C(=O)N[C@@H](CO)[C@H](O)[C@@H]1C[C@@H]1C(=O)N1CCCC1 | -11.0 | -2.2 | x | 3.4 | x | x
CCc1ccc2c(c1)[C@H]1OCC[C@H]1[C@@H](c1cccs1)N2 | -11.7 | 8.9 | 19.4 | 38.3 | 65.4* | 40.8*
CN1CCN(S(=O)(=O)c2ccc(Br)c3ccccc23)CC1 | -31.0 | 3.5 | x | 12.2 | x | x
O=C(/C=C/c1ccccc1)Nc1ccc(NC(=O)c2cccs2)cc1 | -12.7 | 0.8 | -0.1 | -29.0 | x | -1.5
N#CC1=C(N)Oc2cc(O)ccc2C1c1cccs1 (configuration not stated) | -11.3 | -5.3 | -3.4 | 16.7 | -9.3 | 5.1
CCN(CC)c1ccc(C(=O)OCc2cc(=O)oc3cc(O)ccc23)cc1 | 2.7 | 0.7 | 4.4 | 116.9* | 3.3 | 11.8
SMILES | KLF5 inh | IEC-6 cytotox | Ba/F3 V617F tox | aSyn UTR inh | APP 5UTR inh | BaF3 parental
CCCCc1ccc(S(=O)(=O)NCCc2ccncc2)cc1 | -22.0 | 6.9 | 0.5 | 4.7 | 9.3 | 7.3
CC(=O)c1cc2c(cc1NC(=O)c1cc(C)nn1-c1ccccc1)OCO2 | -2.0 | -2.0 | 0.1 | 2.4 | 59.2* | 5.8
Cc1ccc2[nH]c(=O)c(C3C(C#N)=C(N)Oc4c3ccc3cccnc43)cc2c1 (configuration not stated) | 3.8 | 3.2 | -3.0 | 75.3* | 33.7 | 1.6
Clc1ccc(C[n+]2cc(-c3ccccc3)n3c2CCCCC3)c(Cl)c1 | 3.9 | 12.1 | 85.6* | -18.2 | -7.9 | 79.3*
O=C(Nc1cccc(S(=O)(=O)N2CCCCC2)c1)c1ccc([N+](=O)[O-])o1 | 4.6 | 11.4 | 0.8 | -268.3 | 45.0* | -3.7
Cn1nnc(NC(=S)NC(=O)Cc2ccccc2)n1 | -12.9 | 1.2 | 2.0 | -18.4 | 15.6 | -0.3
CC(C)(C)c1ccc(Cn2c(=N)n(CC(O)c3ccco3)c3ccccc32)cc1 (configuration not stated) | -45.2 | -3.1 | 23.3 | 101.2* | 8.7 | 16.9
Cc1ccc(C(C)C)c(OCCNCCc2ccccc2)c1 | -19.2 | 3.8 | x | -10.2 | x | x
CCCC(=O)N1CCN(c2ccc(NC(=O)c3ccc([N+](=O)[O-])o3)cc2Cl)CC1 | -41.0 | 0.2 | 94.2* | -118.0 | 97.5* | 82.2*
Cc1cc([N+](=O)[O-])ccc1NC(=O)/C=C/c1cccs1 | -46.4 | -6.5 | -2.4 | -157.6 | -43.3 | 9.7
COc1cc(/C=C2/NC(=O)N(Cc3ccccc3F)C2=O)ccc1O | -14.7 | 3.8 | 85.3* | -3.3 | 36.0 | 65.4*
c1csc(C2Nc3cccc4cccc(c34)N2)c1 | 14.7 | -2.7 | 10.9 | 2.5 | 26.9 | 32.9*
O=C(Cc1ccc(-c2ccccc2)cc1)NCc1ccccc1 | 54.6 | 78.1* | 81.3* | 104.5* | 92.8* | 80.8*
CCC1S/C(=C(\C#N)C(=O)NCc2ccco2)N(c2ccc(F)cc2)C1=O (configuration not stated) | -21.1 | -7.9 | 4.2 | 6.5 | -9.6 | 32.8*
CC(C(=O)c1ccc(-c2ccccc2)cc1)[n+]1ccccc1 (configuration not stated) | -5.8 | -1.4 | 47.0* | 12.5 | 1.7 | 63.6*
Cc1ccc(NC(=O)/C=C/c2ccc([N+](=O)[O-])s2)cc1 | -15.8 | -0.9 | -0.8 | -212.4 | 84.5* | 2.2
Cc1csc(NC(=O)C2COc3ccccc3O2)n1 (configuration not stated) | -80.4 | 2.2 | -3.2 | 62.3* | -148.8 | -1.4
COC(=O)CS(=O)(=O)c1cc(Br)cc2c1N(C(C)=O)CC2 | 1.4 | 1.9 | 1.7 | -17.2 | 1.8 | 92.7*
COc1ccc2cc(/C=N/NC(=O)c3ccc(CN(c4ccc(C)c(C)c4)S(C)(=O)=O)cc3)c(Cl)nc2c1 | -35.3 | -0.3 | 1.1 | 64.8* | 6.5 | 5.4
CN1/C(=C\C(=O)COC(=O)c2ccc(O)c(O)c2)C(C)(C)c2ccccc21 | -14.1 | 4.3 | 51.8* | -2.4 | 16.7 | 51.2*
CSc1ncc(Cl)c(C(=O)Nc2ccc(C)c(C)c2)n1 | -8.3 | 2.5 | x | 16.2 | x | x
O=c1oc2ccc(Cl)cc2nc1/C=C(\O)c1cccs1 | -55.5 | 0.2 | 36.2* | -107.6 | x | 38.4*
CC(=O)NCCOC(=O)c1nn(Cc2ccccc2)c(=O)c2ccccc12 | -18.2 | -1.0 | x | 37.6 | x | x
CCc1c(C)nc2ncnn2c1Nc1ccc(C)cc1 | -13.7 | 9.5 | x | 13.5 | x | x
C[N+]1(CCCOC(=O)C2(c3ccccc3)CCCC2)CCOCC1 | 17.7 | 0.5 | 5.8 | 0.3 | -5.2 | 58.0*

Screening data (PubChem)
